Measured values as given in PubChem BioAssay.
Inconclusive results are not listed. The source made the active and inactive calls.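 The calls were made as follows, unless noted: active = viability loss from added drug above about 55%, and viability with drug at most 40%, in both replicates (limit read from the data, passing the limit was not always enough); inconclusive = both conditions met in only one replicate; inactive = neither replicate meets both conditions.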

How the values were obtained:
[1] = target: Pantothenate synthetase (Mycobacterium tuberculosis (strain ATCC 25618 / H37Rv)) (UniProt P9WIL5); experiment: Recombinant Mtb pantothenate synthetase (PanC) inhibitors, coupled enzyme, confirmatory (AID 375; call rule not given here;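 also: 0% = full reaction with vehicle and 100% = no enzyme background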); settings: coupled enzyme assay; at 10 µM, stronger effect = higher value
[2] = SK-BR-3 cell growth inhibitors, pilot screen, 24 h, human (AID 572;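 active = viability at or below 10% of carrier control in both of two separate runs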;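 also: compound exposure lasted between 18 and 24 h rather than exactly 24 h; 100% = carrier-treated control wells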); settings: SK-BR-3 viability, CellTiter-Glo luminescence, at 10 µM, stronger effect = lower value
[3] = HUVEC growth inhibition – cell-based, human, primary screen (AID 575;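 active = viability at or below 30% in both replicate assays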;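 also: 100% = median of untreated cell wells with 0.1% DMSO on each plate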); settings: HUVEC proliferation, CellTiter-Glo luminescence, 72 h; at 10 µM; stronger effect = lower value
[4] = growth inhibitors of H69AR lung tumor, primary screen, human, duplicate replicates (AID 580;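 active = viability at or under a set limit in both replicates, limit being median viability minus 3 SD, cut at about 48% in these data, passing the limit was not always enough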;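 also: 100% = mean luminescence of untreated wells and 0% = no signal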); settings: H69AR lung tumor cells viability, ATP luminescence, 72 h; at 10 µM; stronger effect = lower value
[5] = reversal of MRP1-mediated doxorubicin resistance, pilot screen, H69AR cells, doxorubicin co-treatment (AID 601); settings: CellTiter-Glo, 72 h, at 10 µM; for differential viability (reversal): stronger effect = higher value
[6] = 384-well plate pilot, post-Golgi transport modulator project, inhibition of yeast transport mutant growth (AID 636; in the data active = inhibition above about 31%); settings: absorbance 615 nm, about 18 h, stronger effect = higher value
[7] = growth suppression of yeast trafficking mutant, preliminary HTS, modulators of trafficking downstream of Golgi apparatus project, 1536-format plate, OD 615 nm (AID 637; in the data active = inhibition above about 30%); settings: yeast transport mutant growth, absorbance 615 nm, 18 h; stronger effect = higher value
[8] = OD615 S. cerevisiae growth inhibition, permissive medium, pilot counter-assay, permissive growth control for S. cerevisiae lifespan shortening project (AID 705;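 active = growth inhibition above 25% in both replicates, a cutoff set 3 SD above the mean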); settings: OD615, 24 h, at 10 µM, stronger effect = higher value
[9] = Restrictive medium S. cerevisiae growth inhibition, OD615, pilot screen of yeast lifespan reduction project, restrictive growth control (AID 706;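 active = growth inhibition above a set limit, 3 SD over mean compound inhibition, in both replicates, cut at about 43% in these data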;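 also: modified DeaD lifespan yeast strain shifted to restrictive glucose medium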); settings: OD615, 48 h, at 10 µM, stronger effect = higher value
[10] = viability gain of MRP-1-high H69AR cells under doxorubicin, pilot screen, MRP-1 activator project, CellTiter-Glo, duplicate (AID 807;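 active = viability increase at or above a cutoff of the median across tested compounds plus 3 SD, cut at about 8.5% in these data, passing the limit was not always enough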;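 also: compound pretreatment 18-22 h then 72 h combined with doxorubicin; 0% = doxorubicin alone and 100% = vehicle without doxorubicin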); settings: H69AR viability with doxorubicin, CellTiter-Glo luminescence; at 10 µM; stronger effect = higher value
[11] = growth suppression of beta-catenin knockout HCT116, pilot screen, human colon tumor cells (AID 823;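 active = cell viability at or below a set limit in both duplicate runs, the limit being the all-compound median minus 4 SD, cut at about 23% in these data, passing the limit was not always enough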;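 also: 0% = wells killed by 20 µM Hyamine and 100% = untreated DMSO cell wells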); settings: CellTiter-Glo, 60 h, at 10 µM, stronger effect = lower value
[12] = inhibitors of the yeast RAM network, pilot screen, dse1pr::URA3 reporter, 5-FOA selection (AID 869;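 active = inhibition over a set limit, the all-compound mean plus 3 SD, in both replicate runs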;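 also: 0% = DMSO wells with no growth and 100% = 10 µM 1-NA-PP1 with full growth; RAM network block rescues cells from 5-FOA so hits raise OD615 growth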); settings: S. cerevisiae dse1pr::URA3 5-FOA growth, OD615, 2 d, at 10 µM, stronger effect = higher value
[13] = growth suppression of PTEN-deleted HCT116, pilot screen, cell-based, HCT116 clonal line, CellTiter-Glo (AID 824;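 active = viability at or below 27.92% in each of two runs, the all-compound median minus 4 SD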;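 also: 0% = 20 µM Hyamine control and 100% = vehicle cell control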); settings: 60 h, at 10 µM, stronger effect = lower value
[14] = H69AR cells + 2 uM doxorubicin, measured here: viability with 2 uM doxorubicin, stronger effect = lower value
[15] = H69AR cells, compound alone cytotoxicity

Sequence of Pantothenate synthetase (Mycobacterium tuberculosis (strain ATCC 25618 / H37Rv)) (P9WIL5 whole entry, looked up): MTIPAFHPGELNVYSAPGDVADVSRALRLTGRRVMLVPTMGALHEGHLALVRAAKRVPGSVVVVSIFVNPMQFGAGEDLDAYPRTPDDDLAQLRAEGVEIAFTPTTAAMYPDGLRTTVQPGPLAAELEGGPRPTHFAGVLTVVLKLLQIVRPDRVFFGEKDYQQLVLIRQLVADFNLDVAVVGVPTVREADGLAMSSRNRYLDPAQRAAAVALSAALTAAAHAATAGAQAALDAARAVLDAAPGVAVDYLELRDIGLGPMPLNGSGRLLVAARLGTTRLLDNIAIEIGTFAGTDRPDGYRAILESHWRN

SMILES | inhibition [1] | viability [2] | viability [3] | viability [4] | differential viability (reversal) ([5]; H69AR cells + 2 uM doxorubicin) | viability [5, 14] | viability [5, 15] | inhibition [6] | inhibition [7] | growth inhibition [8] | growth inhibition [9] | viability increase [10] | viability [11] | inhibition [12] | viability [13]
C[C@H]1OC[C@@H](C[N+](C)(C)C)O1 | 0% (inactive) | 103% (inactive) | 99.6% (inactive) | 106% (inactive) | 7.41% (inactive) | 98.6% | 106% | -1.43% (inactive) | 4.67% (inactive) | – | – | – | – | – | –
CN1CCN(C(=O)COc2ccc(-c3nc4ccccc4s3)cc2)CC1 | – | – | – | – | – | – | – | – | – | -5.45% (inactive) | 10.8% (inactive) | -4.38% (inactive) | 66.1% (inactive) | 2.09% (inactive) | –
CC[N+]1(C)CCCC(OC(=O)C(O)(c2ccccc2)c2ccccc2)C1 (stereo unspecified) | 0% (inactive) | 81% (inactive) | 76.8% (inactive) | 101% (inactive) | 11.1% (inactive) | 89.6% | 101% | -5.71% (inactive) | -3.67% (inactive) | – | – | – | – | – | –
O=C(Cn1ncc2c3ccccc3n(Cc3ccc(F)cc3)c2c1=O)N1CCC2(CC1)OCCO2 | 7% (inactive) | 86% (inactive) | 96% (inactive) | 89.2% (inactive) | -9.23% (inactive) | 98.4% | 89.2% | -5.41% (inactive) | -2.55% (inactive) | – | – | – | – | – | –
O=C(Cn1cc(C(=O)c2ccccc2)c2ccccc21)NCc1ccco1 | 2% (inactive) | – | 47.3% (inactive) | 22.6% (active) | -47.2% (inactive) | 69.8% | 22.6% | 2.47% (inactive) | 6.51% (inactive) | – | – | – | – | – | –
CCCCN1C(=O)NC(=O)C2(Cc3c(nc4c(C)cccn4c3=O)N3CCc4ccccc4C32)C1=O (stereo unspecified) | 3% (inactive) | 111% (inactive) | – | – | -19.7% (inactive) | 75.6% | 55.8% | 3.56% (inactive) | 10.5% (inactive) | – | – | – | – | – | –
Cc1ccc(Cn2c(C)c3cnn(CC(=O)N4CCC5(CC4)OCCO5)c(=O)c3c2C)cc1 | 0% (inactive) | 97% (inactive) | 98% (inactive) | – | -46.2% (inactive) | 100% | 53.8% | -0.81% (inactive) | -1.09% (inactive) | – | – | – | – | – | –
O=c1[nH]c2ccccc2n1C1CCN(CCCC(c2ccc(F)cc2)c2ccc(F)cc2)CC1 | 5% (inactive) | – | 2.55% (active) | – | -0.46% (inactive) | 1.62% | 1.16% | – | – | – | – | – | – | – | –
Cc1cc(OCC(=O)O)c2c3c(c(=O)oc2c1)CCCC3 | 1% (inactive) | 132% (inactive) | 85.9% (inactive) | 84.8% (inactive) | -3.02% (inactive) | 87.9% | 84.8% | -4.16% (inactive) | 7.38% (inactive) | – | – | – | – | – | –
C#C[C@]1(O)CC[C@H]2[C@@H]3CCC4=CC(=O)CC[C@]4(C)[C@H]3CC[C@@]21C | 4% (inactive) | 101% (inactive) | 91.6% (inactive) | 91.3% (inactive) | -13.7% (inactive) | 105% | 91.3% | -1.69% (inactive) | 11.2% (inactive) | – | – | – | – | – | –
O=C1c2ccccc2C(=O)N1Cc1nc2ccccc2c(=O)n1-c1ccc(Br)cn1 | – | – | – | – | – | – | – | – | – | -8.78% (inactive) | -3.02% (inactive) | 0.3% (inactive) | 98.4% (inactive) | 1.44% (inactive) | 99.3% (inactive)
C[C@H]1CCCC(=O)CCCCCc2cc(O)cc(O)c2C(=O)O1 | 2% (inactive) | 107% (inactive) | – | 87.3% (inactive) | -23% (inactive) | 110% | 87.3% | 0.26% (inactive) | -1.83% (inactive) | – | – | – | – | – | –
Cc1ccccc1-n1c(O)c(C=NCCN2CCOCC2)c(=O)[nH]c1=O | 2% (inactive) | – | 97.6% (inactive) | 92.4% (inactive) | -3.12% (inactive) | 95.5% | 92.4% | -5.87% (inactive) | -8.41% (inactive) | – | – | – | – | – | –
Cc1cccc(C2=NCC(=O)N(CC(=O)NCc3ccco3)c3sc4c(c32)CCCC4)c1 | 8% (inactive) | 102% (inactive) | – | – | -28.5% (inactive) | 84.4% | 55.9% | -6.49% (inactive) | 4.6% (inactive) | – | – | – | – | – | –
CCOc1cccc(N2C(=O)CC(=O)NC2=O)c1 | 0% (inactive) | 124% (inactive) | 107% (inactive) | 94.5% (inactive) | -2.27% (inactive) | 96.8% | 94.5% | -2.6% (inactive) | -8.55% (inactive) | – | – | – | – | – | –
CCOC(=O)c1c(N)n(Cc2ccco2)c2nc3ccccc3nc12 | – | – | – | – | – | – | – | – | – | -1.25% (inactive) | 0.175% (inactive) | -6.16% (inactive) | 83.3% (inactive) | 1.18% (inactive) | 74% (inactive)
CC(C)[C@H]1C(=O)N2CCC[C@H]2[C@]2(O)O[C@](NC(=O)[C@@H]3C=C4c5cccc6[nH]cc(c56)C[C@H]4N(C)C3)(C(C)C)C(=O)N12 | 5% (inactive) | 104% (inactive) | 86.4% (inactive) | 104% (inactive) | 0.81% (inactive) | 103% | 104% | -0.78% (inactive) | 7.17% (inactive) | – | – | – | – | – | –
